Data published in PubChem BioAssay AID837 (The Scripps Research Institute Molecular Screening Center, 2007).
Calls of active or inactive are those of the source.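 How the source made its calls: active means relative FRET score above 0.01, or acceptor fluorescence over 30% below the sample-well median; inactive means the rest.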

These compounds were tested against Protein Rev (Human immunodeficiency virus type 1 group M subtype B (isolate WMJ22)) (UniProt P05866) (assay: HIV-1 Rev-RRE binding inhibitors, retest, confirmation, biochemical, FRET, acceptor and relative FRET calls (AID 837;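 further: relative FRET combines rise in Cy5 acceptor with fall in fluorescein donor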)). Conditions: Fl-Rev peptide / Cy5-RRE RNA FRET, 1536-well; at 8 µM.
Protein Rev (Human immunodeficiency virus type 1 group M subtype B (isolate WMJ22)), sequence (P05866 whole entry, looked up): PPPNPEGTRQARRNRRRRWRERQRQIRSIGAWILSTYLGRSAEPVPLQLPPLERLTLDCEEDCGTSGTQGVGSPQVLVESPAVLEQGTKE

Compound	outcome
CCCN(N=Nc1cccc([N+](=O)[O-])c1)c1cccc([N+](=O)[O-])c1	inactive
Cc1ccc(S(=O)(=O)c2c(COC(=O)c3ccc(Cl)cc3)c(-c3ccccc3)nn2C)cc1	inactive
C=CCn1c(=O)c(C(=O)NCCNCC)c(O)c2ccccc21	inactive
CCOC(=O)[C@@H]1CCNC[C@@H]1c1ccccc1	inactive
O=C(NCCCO)Nc1ccc2nc(-c3ccco3)c(-c3ccco3)nc2c1	inactive
CN1CCN(Cc2cccc(Oc3ccc(Cl)cc3)c2)CC1	inactive
COC(=O)c1scc(C)c1N/N=C(\C)c1ccc(F)cc1F	inactive
CCOC(=O)c1cnc(SC)nc1Sc1ccccc1Cl	inactive
OCCN=c1cc(-c2ccccc2)oc2ccc(Cl)cc12	inactive
Nc1[nH]c(=S)[nH]c(=O)c1-c1ccccc1	inactive
O=c1cc(-c2ccco2)oc2c1ccc1ccccc12	inactive
CC(=O)c1ccc2c(c1)c1ccccc1n2CC(C)C	inactive
CC(C(=O)O)N1C(=O)/C(=C/C=C/c2ccco2)SC1=S (stereo not given)	inactive; quenches the donor
COc1ccc(CSc2nnc(C)n2N)cc1	inactive
CC1CC(c2ccccc2)n2nc(NC(=O)c3cccs3)nc2N1 (stereo not given)	inactive
COc1cc2[nH]c(=O)c(C(=O)NCCCN3CCCCC3)c(O)c2cc1OC	inactive
CC(Nc1nc(N2CCCCC2)nc2ccccc12)c1ccccc1 (stereo not given)	inactive
Cc1ccc2nc(NC(=O)c3ccc(Cl)s3)sc2c1	inactive
C[n+]1c2n(c3ccccc31)N=C(c1ccc(Br)cc1)CS2	inactive
CN=C1c2c(-c3ccccc3)c3cc(OC)ccc3n2CCN1C	inactive

Compound	outcome
O=c1nc(N2CCCC2)nc(Nc2ccccc2)[nH]1	inactive
Cc1occc1C(=O)Nc1sc2c(c1C(N)=O)CCC(C(C)(C)C)C2 (stereo not given)	inactive
COc1ccc(C(=O)c2coc3ccc(O)c(CN4CCCC4)c23)cc1	inactive
Cc1ccc2[nH]c(=O)c3cc(C(=O)NCCN4CCN(C)CC4)sc3c2c1	inactive
COC(CNc1cc(=O)oc2ccccc12)OC	inactive
CN(CC(O)COc1ccc(OCC(O)CN(C)C2CCCCC2)cc1)C1CCCCC1 (stereo not given)	inactive
Cc1ccc(C)n1-c1sccc1C(=O)O	inactive
CCCCOc1ccc(CSC(=N)N)cc1[N+](=O)[O-]	inactive
Cc1cccc(N2C(N)=NC(N)=NC23CCCCC3)c1	inactive
N=c1n(CCO)c2ccccc2n1CCOc1ccccc1	inactive
COn1cnnc1-c1ccccc1	inactive
COc1ccc2c3c(cccc13)NN=C2C	inactive
c1coc(CNc2c3c(nc4ccccc24)CCC3)c1	inactive
C1=C2C[N+]3(CCCC3)CC2Cc2ccc3ccccc3c21 (stereo not given)	inactive
CCN1C2=NCCCN2c2cc(C)c(C)cc21	inactive
CN(C)CCNCc1ccccc1OC1CCCC1	inactive
CNCCCOc1ccc(C(C)(C)c2ccccc2)cc1	active
C=CCn1cc(-c2ccccc2)cc(C#N)c1=O	inactive
O=C(N/N=C/c1ccc(F)cc1)c1cc(-c2ccco2)nc2ccccc12	active; quenches the donor
COc1ccc(CCn2c(=N)c(C(=O)NCc3ccco3)cc3c(=O)n4cccc(C)c4nc32)cc1	inactive
